Screening data deposited in PubChem by Sanford-Burnham Center for Chemical Genomics.
TROY NFkB inh: inhibitors of TROY-driven NF-kB signaling, primary screen, Q293 LMP1-TROYcd cells, NF-kB luciferase, uHTS; Q293 LMP1-TROYcd NF-kB luciferase reporter, 4 h; inhibition, % at 10 µM; 0.98% of 360,000 active;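 active means compounds whose plate-normalised and pattern-corrected inhibition of the luciferase reporter signal at the single screening dose is 50% or more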
KKLEB cytotox: cytotoxicity in KKLEB CF airway cells, primary screen, cytotoxicity control for CF NF-kB inhibitor project, cell-based, uHTS, fluorescence assay plates | AID 602141, 2011 | 0.36% of 360,000 active | KKLEB CF airway cells viability, ATPlite luminescence, overnight; hits give low values; cells stimulated with P. aeruginosa culture filtrate | activity change (cytotoxicity), % at 5 µM;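 active means corrected activity change at or below -50% at 5 µM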
Peg3 prom inh: Peg3 promoter-driven luciferase inhibitors, primary screen, cell-based, HeLa, luciferase luminescence; inhibition, % at 20 µM; HeLa PEG-Prom luciferase reporter, overnight; 1.7% of 360,000 active;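 active means inhibition of at least 50% at 20 µM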
HIF-2a block: HIF-2a reporter inhibitors, primary screen, luminescence, 786-0 RCC cells | 786-0 RCC cells HIF-2a reporter, luciferase luminescence, overnight | inhibition, % at 18.8 µM | 0.72% of 360,000 active;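 active means inhibition of the luminescence signal of 40% or more relative to plate controls, in a single-dose primary screen at 18.75 µM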
CF NFkB block: inhibitors of PAF-induced NF-kB signaling, primary screen, cell-based, GFP fluorescence, uHTS. KKLEB NF-kB-GFP reporter, GFP fluorescence overnight. inhibition, % at 5 µM. 0.86% of 360,000 active. AID 588850, 2011;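 active means at least 50% inhibition at 5 µM, scaled per plate between neutral and stimulator controls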;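 further: PAF is a Pseudomonas aeruginosa culture filtrate used as stimulus; plate controls were PAF-stimulated DMSO wells for no effect and unstimulated DMSO wells for full effect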
TWEAK-Fn14 inh: inhibitors of TWEAK-Fn14 signaling, primary screen, luciferase reporter cells, uHTS | AID 1159606, 2016 | 2% of 360,000 active | TWEAK-stimulated Fn14 reporter cells, luciferase luminescence, 8 h | inhibition, % at 10 µM; in the data active means inhibition above about 50%
The depositor's hits bear a star; . = not tested or not shown. Most compounds without a hit are left out; they make up all but 3.9% or so of the library.

SMILES	TROY NFkB inh	KKLEB cytotox	Peg3 prom inh	HIF-2a block	CF NFkB block	TWEAK-Fn14 inh
CC(NCc1ccc(OCc2ccc(Cl)cc2)cc1)C(O)c1ccccc1 (centres undefined)	0	-18	104*	-63	32	-46
COc1ccc(Br)cc1/C=C/c1ccc2cccc(O)c2n1	-6	3	-7	-24	-35	9
CCOC(=O)c1ccc(NC(=O)c2nc(S(=O)(=O)Cc3ccccc3)ncc2Cl)cc1	63*	-66*	110*	89*	95*	62*
OCCCn1c(C2CCCN2c2nc(-c3ccc(Cl)cc3)cs2)nc2cc(C(F)(F)F)ccc21 (centres undefined)	11	9	9	16	-18	2
CC(=O)Oc1ccc(N2C(=O)C3C4C=CC(CO)(O4)C3C2=O)cc1 (centres undefined)	7	-1	26	-1	5	-5
CC1CC(C)CN(C(=O)c2ccc(-c3ccc([N+](=O)[O-])cc3)o2)C1 (centres undefined)	17	-18	33	-78	11	16
O=C(N/N=C/c1ccc([N+](=O)[O-])o1)c1cc2c(ccc3ccccc32)o1	14	-12	54*	-7	-18	35
CCN(CC)CCN(C(=O)c1ccc2c(c1)CCCC2)c1nc2ccc(F)cc2s1	55*	-9	-82	-106	3	36
Cc1nn(CCCC(=O)Nc2cc(Oc3ccc(F)cc3)cc([N+](=O)[O-])c2)c(C)c1[N+](=O)[O-]	38	3	14	21	-33	8
Cc1ccc2ccc(C(Nc3ccccn3)c3ccccc3)c(O)c2n1 (centres undefined)	-24	7	4	13	1	-19
O=C(C(=O)N1CCCC1)c1c[nH]c2ccccc12	11	-8	5	-6	-8	18
COc1ccccc1/C=N\NC(=O)c1c(C)nc2ccc(Cl)cn12	-1	4	15	16	-2	15
Cc1cc(S(=O)(=O)N2CCOCC2)c(C)s1	6	-9	1	8	8	-10
COc1cc(/C=C2/NC(=O)N(Cc3ccccc3F)C2=O)ccc1O	-6	-10	0	7	-16	30
COc1cc(/C=N/NC(=O)c2ccc(N)cc2)ccc1OC(=O)c1cccc(C)c1	53*	7	-30	-5	-21	4
COc1ccc2[nH]c(=O)c(CN(C(=O)c3cccnc3)c3ccc(C)cc3)cc2c1	.	8	-25	-24	10	2
CCOC(=O)c1ccc2c(c1)N(Cc1ccccc1C)C(=O)c1ccccc1S2=O (centres undefined)	-4	-16	3	11	14	-1
CC1(C)CC(=O)C2=C(C1)NC1=C(C(=O)c3ccccc31)C2c1ccc(Cl)cc1 (centres undefined)	93*	10	32	21	15	109*
CCN(CC)C(=O)C1c2ccccc2Oc2ccccc21	-14	3	17	21	-7	61*
CCC1(C)Nc2ccccc2C(=O)N1O (centres undefined)	58*	-2	12	29	-9	3
CCCOc1ccc(/C=C/c2[nH]c(=O)[nH]c(=O)c2[N+](=O)[O-])cc1OCC	-6	6	-6	12	-43	10
Cc1ccc(NC(=O)C2CCN(S(=O)(=O)c3ccc4c(c3)NC(=O)C(C)S4)CC2)cc1Cl (centres undefined)	47	-8	22	10	46	63*
O=C(O)c1ncn(Cc2ccc(Br)cc2)c1C(=O)O	-10	16	-3	14	6	3
Cc1ccccc1-c1cc(C(=O)Nc2sc(C(=O)OC(C)C)c(C)c2C#N)c2ccccc2n1	58*	-54*	31	3	56*	62*
COc1ccc(Br)cc1/C=N/N1CCN(Cc2ccccc2Cl)CC1	-13	-4	5	0	12	-3
Cc1cnc(C(=O)OCC(=O)NC2CCCCCC2)cn1	16	-18	3	16	12	36
COc1cccc(N2CCN(C(=O)CCSCc3ccccc3F)CC2)c1	0	5	5	9	22	13
CNS(=O)(=O)c1cn(CC(=O)NCc2cccc(OC)c2)cc1S(=O)(=O)NC	15	4	13	11	-20	26
